In PubChem BioAssay AID2685 (National Center for Advancing Translational Sciences (NCATS), 2010) one finds Potency, cell number change and lipid storage change, negative = inhibition data, which are given here for 56 compounds.

Out of some 320,000 compounds screened, about 2,100 (0.66%) were called active. Roughly 53% stayed inconclusive and do not appear here. Calls follow the shape of the dose curve; as a rule, active = well fitted inhibition curve with a large enough effect in the signal ratio, with a control signal flat (not every such curve was filed as active); inconclusive = small, poorly fitted or top-dose-only effect, or effect the other way, or a change in a side signal; inactive = flat fitted curve, though single readings scatter; the % refers to the signal ratio. This excerpt belongs to a sample that is enriched for actives.
Potency is read from the fitted curve at half-maximal effect.

This assay in a line: qHTS Assay for Lipid Storage Modulators in Drosophila S3 Cells.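 As to cell number change: cells counted by Cell Tracker Red CMTPX staining in the red channel.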 As to lipid storage change, negative = inhibition: % is scaled to controls: 0 for no effect and ±100 for the full control effect. The settings on record: BODIPY lipid droplet fluorescence, 18-24 h, cells fed with added oleic acid; cell number change: measured here: cell count max response; series mostly up to 46.1 µM. The method in brief: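 Drosophila S3 cells got compounds at several concentrations plus oleic acid (400 uM solution). Laser-scanning cytometry with 488 nm excitation read lipid droplets at 500-530 nm and cells at 575-640 nm. Percent activity was relative to 20 uM Triacsin C.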
For orientation: Quantitative high-throughput screening tests each substance at several concentrations.
`CCCOc1ccc(/C=C/C(=O)N2CCN(c3ccccn3)CC2)cc1`: the Potency entry is “inactive” and the cell number change was found to be -20.8%.

Consider `CCCNC(=O)c1cccc(Br)c1`, for which the Potency result was “inactive”.

In the case of `COc1ccc(C(=O)N2CCc3cc(OC)c(OC)cc3C2)cc1OC`, the Potency entry was “inactive” and the cell number change was determined as -23.8%.

Turning to `Clc1cccc(Cl)c1NC1=NCCC1`, the Potency result was “inactive” and the cell number change was 6.79%. Turning to `O=C(CCNC(=O)c1ccccc1)Nc1nc2ccccc2s1`, the Potency was 3.66 µM (active) and the cell number change was determined as 12%. `Cc1cc(=O)n2nc(N3CCC(C(=O)NCCc4ccccc4)CC3)sc2n1`: the Potency entry is “inactive” and the cell number change was 7.93%. The corresponding values for `COc1cccc(CN2CCN(C3CCN(c4ccccc4C)CC3)CC2CCO)c1` (stereo not given) are “inactive” and -24%. Consider `COc1ccc(C)cc1NC(=O)C1CCCN(S(=O)(=O)c2cccc3nonc23)C1` (stereo not given), for which the Potency entry is “inactive”. On to `CC(=O)N1N=C(c2ccncc2)OC12CCCC2`, for which the Potency is 16.4 µM (active) and the cell number change was -12.2%. For `Cc1ccc(C(=O)Nc2ncc([N+](=O)[O-])s2)cc1`, the Potency is 23.1 µM (active) and the cell number change is -15.4%. Consider `O=C(NCc1ccccc1Cl)c1cnccc1C(F)(F)F`, for which the Potency entry was “inactive” and the cell number change was 0.794%. On to `Cc1cccc(C)c1OCc1cc(C(=O)N2CCC(c3ccncc3)CC2)no1`, for which the Potency entry is “inactive” and the cell number change is -16.1%. As for `Cc1cc(-n2cnnn2)cc(C)c1S(=O)(=O)N(C)c1ccccc1`, the Potency was 10.3 µM (active) and the cell number change was 1.61%.

Consider `COc1ccc(NC(=O)C2C3C=CC4(O3)C2C(=O)N(CCCN2CCCCC2)C4C(=O)NC2CCCC(C)C2C)cc1` (stereo not given), for which the Potency result is “inactive” and the cell number change was 20.6%.

As for `Cc1cc(C)c2c(N)c(C(=O)Nc3ccc(C)c(C)c3)sc2n1`, the Potency result is “inactive” and the cell number change is -1.35%. Take `Cc1ccc(NC(=O)c2cc(=O)[nH]c3ccc(S(=O)(=O)N4CCOCC4)cc23)nc1`: the cell number change was -6.73% and the lipid storage change, negative = inhibition was 11.8% [at 0.0737 µM] (inactive). On to `CN(C)c1ncc(S(=O)(=O)c2ccccc2)c(=O)[nH]1`, for which the Potency entry was “inactive” and the cell number change stood at 19.4%. For `O=C(Nc1cccc(NC(=O)c2ccco2)c1)c1ccc([N+](=O)[O-])cc1`, the Potency entry is “inactive” and the cell number change was 3.56%. In the case of `O=C(Nc1ccccc1F)C1COc2ccccc2O1` (stereo not given), the Potency entry was “inactive”.

As to `S=C(Nc1ccccn1)NC1CCCCC1`, the Potency result is “inactive” and the cell number change turned out to be -4.33%.

`Cc1ccc(-n2c3c(c(=O)[nH]c2=O)C(NS(=O)(=O)c2ccc(C)cc2)(C(F)(F)F)C(=O)N3)cc1` (stereo not given): the Potency result is “inactive” and the cell number change amounted to -0.886%.

Consider `CCOC(=O)c1cc(-c2ccc(OC)cc2)n(CCC(=O)NC2CCN(Cc3ccccc3)CC2)c1C`, for which the Potency result is “inactive” and the cell number change was 11%. `Cc1cc(C(=O)CCl)c(C)n1CCc1ccc(F)cc1`: the Potency result is “inactive” and the cell number change stood at -8.52%.

Consider `O=C(CN1C(=O)S/C(=C/c2ccc(N3CCOCC3)cc2)C1=O)N1CCOCC1`, for which the Potency entry was “inactive” and the cell number change was 13.3%.

As to `CCOC(=O)c1sc(NC(=O)CSc2n[nH]c(-c3ccccc3)n2)c(C#N)c1C`, the Potency result is “inactive”. Take `Cc1nc(N2CCCCC2)c2c(-c3cccs3)csc2n1`: the Potency result was “inactive” and the cell number change worked out at 4.97%. Take `O=C(C1=C(O)C(=O)N(CC2CCCO2)C1c1cccc(Cl)c1)c1ccco1` (stereo not given): the Potency is 0.82 µM (active) and the cell number change was -5.86%. For the compound `N#Cc1ccc(COc2cccc3cccnc23)cc1`, the Potency entry was “inactive” and the cell number change was -22.2%.

`COc1cc(NC(C)=O)ccc1NC(=O)c1cc2ccccc2o1`: the Potency result was “inactive” and the cell number change stood at 11.3%. The corresponding values for `CCCn1c(=O)c2sccc2n2c(CCCC(=O)NCc3ccco3)nnc12` are 29.1 µM (active) and -3.77%.

For the compound `CCOc1ccccc1NC(=O)C1CCCN(S(=O)(=O)c2ccc(-n3cnnn3)cc2)C1` (stereo not given), the Potency result was “inactive” and the cell number change was found to be 20.5%. As to `CCOCCCNC(=O)c1oc2ccc(S(=O)(=O)N3CCOCC3)cc2c1C`, the Potency was 18.4 µM (active). With `COc1ccc(CCNC(=O)CN2C(=O)c3ccccc3S2(=O)=O)cc1OC`, the Potency is 23.1 µM (active) and the cell number change stood at -27.6%.

For `CCC1CN(C(=O)N2CCC(C(=O)NCc3ccc(OC)cc3OC)CC2)c2ccccc2O1` (stereo not given), the Potency result is “inactive” and the cell number change came to 4.13%. Turning to `O=C(C1=C[C@@H](C2CC2)C[C@@H](OCc2ccc(CO)cc2)O1)N1CCOCC1`, the Potency entry was “inactive” and the cell number change was -6.29%. With `Cc1ccc(-c2nnn(CC(=O)N(Cc3ccco3)C(C(=O)NC(C)(C)C)c3cccs3)n2)o1` (stereo not given), the Potency result was “inactive” and the cell number change was -15.2%.

As to `Cc1ccc(S(=O)(=O)N2CCOCC2)cc1NC(=O)COc1ccc2c(C)cc(=O)oc2c1`, the Potency entry is “inactive”.

With `O=C(N/N=C/c1nn(-c2ccccc2)cc1-c1ccc(Cl)cc1)c1ccncc1`, the Potency result was “inactive” and the cell number change is 11.9%. On to `COC(=O)c1sccc1NC(=O)COc1ccc(F)cc1Cl`, for which the Potency result was “inactive” and the cell number change was determined as 0.149%. For `Cc1ccc(NC(=O)c2cc([N+](=O)[O-])ccc2N2CCOCC2)cc1S(=O)(=O)N(C)C`, the Potency entry was “inactive” and the cell number change is 9.84%. For the compound `COc1ccc(NC(=O)c2cc(Cl)ccc2Cl)c([N+](=O)[O-])c1`, the Potency entry is “inactive” and the cell number change was -6.66%. The corresponding values for `Cc1ccc(C)c(N(CC(=O)NC2CCCCC2)C(=O)c2csnn2)c1` are “inactive” and 7.08%. With `COc1ccc(-n2c(=S)[nH]c3cc(C(=O)Nc4ccc(F)cc4)ccc3c2=O)c(OC)c1`, the Potency is 16.4 µM (active) and the cell number change is 32.1%. With `CCc1cc(Br)ccc1NC(=S)NCCc1ccccc1`, the Potency result was “inactive” and the cell number change is -12.4%. Turning to `COc1ccc(C(=O)N2CCc3ccc(NC(=O)c4ccccn4)cc3C2)cc1F`, the Potency is 7.31 µM (active) and the cell number change stood at 5.43%. The corresponding values for `CN1C(=S)SC(C)(C)C1(C)NO` (stereo not given) are 1.64 µM (active) and 0.152%.

In the case of `Cc1cc(S(=O)(=O)NCc2ccccc2)ccc1OCC(=O)NCc1ccncc1`, the Potency result is “inactive” and the cell number change was 13.5%.

Turning to `COc1cc(C2NC(=O)NC(C)=C2C(C)=O)cc(OC)c1OC` (stereo not given), the Potency entry was “inactive” and the cell number change is 0.318%. `CC(C)=CCN1CCN(Cc2cnc(-c3ccccc3)s2)CC1CCO` (stereo not given): the Potency result is “inactive” and the cell number change was -2.03%. `COc1ccc(OC)c(-c2cc(C(=O)N3CCN(c4ncccn4)CC3)c3ccccc3n2)c1`: the Potency entry was “inactive” and the cell number change was -4.49%. For `CC12CCC(C(=O)Nc3ccccc3)(C(Br)C1=O)C2(C)C` (stereo not given), the Potency entry is “inactive” and the cell number change came to -7.13%.

As to `N=C1C(=O)OCC1c1ccccc1NC(=O)c1ccc(F)cc1` (stereo not given), the Potency result was “inactive” and the cell number change is -9.08%. For `O=C(CCc1c[nH]c2ccccc12)OCc1cccc([N+](=O)[O-])c1`, the Potency was 5.8 µM (active) and the cell number change is 0.451%.

As for `CCCN(CC(=O)Nc1ccccc1OC)C(=O)Cc1ccccc1F`, the Potency entry is “inactive” and the cell number change was 20.6%.

`Cc1ccccc1S(=O)(=O)Cc1ccc(C(=O)NC(C)c2ccccc2)o1` (stereo not given): the Potency entry was “inactive”. On to `COc1ccccc1C(CNC(=O)c1cc(C)nc2ccccc12)N(C)C` (stereo not given), for which the Potency entry is “inactive” and the cell number change turned out to be 9.21%.
